High-throughput results as filed in PubChem.
TRHR PAM: allosterically enhances the human TRH receptor. P34981. TRHR cells, fluo-8 calcium fluorescence, EC20 TRH enhancement. enhancement, % at 2 µM. hit rate 0.66% among 360,000; in the data active means enhancement above about 30%; further: 0% is about no effect
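TRHR-expressing cells loaded with fluo-8 calcium dye were read kinetically (ex 480/em 530) during compound addition, then stimulated with an EC20 of TRH (10 nM final). Enhancement of the Gq-mediated intracellular calcium response was scored.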
TRHR agonist: agonists of human TRH receptor; P34981; TRHR cells, calcium flux fluo-8, FDSS agonist mode; activation, % at 2 µM; hit rate 0.18% among 360,000; further: 0% is about no effect
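Agonist-mode FDSS calcium read (Ex 480/Em 530, 1 s cycles) in 1536-well TRHR cells with fluo-8 dye, after 10-cycle baseline and 23 nL compound addition; TRH at EC20 (10 nM final) added afterwards for the enhancer phase.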
USP1 inh: inhibitors of human USP1/UAF1 deubiquitinase. O94782. recombinant USP1/UAF1, Ub-Rhodamine cleavage fluorescence. Potency, µM (top dose mostly 57.1 µM), for inactives: at the highest dose activity change, negative = inhibition, most hits filed as inhibitors. hit rate 0.23% among 390,000; active means well fitted inhibition curve with a large enough effect; inconclusive means small, poorly fitted or top-dose-only effect; inactive means no such curve, though single readings can be large or run the other way; further: potency means the concentration at half of the fitted maximal effect; on the % scale 0 is the no-effect control and ±100 the full control effect; nearly all actives have a fitted effect of over 60% in size
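USP1/UAF1 complex at 1 nM was preincubated with compound for 15 min at room temperature, then Ub-Rho substrate (150nM final) was added. Fluorescence (480/540 nm) was read kinetically, 6 reads every 60 seconds.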
D1 antag: antagonists of human D1 dopamine receptor | HEK293 TREx D1 cells, calcium flux, dopamine EC80; active compounds read low | P21728 | activity change, negative = inhibition, % at 10 µM | AID 504652 | hit rate 3.2% among 360,000; in the data active means activity change below about -30%; further: on the % scale 0 is the no-effect control and ±100 the full control effect
Target sequence (P21728 whole entry, looked up): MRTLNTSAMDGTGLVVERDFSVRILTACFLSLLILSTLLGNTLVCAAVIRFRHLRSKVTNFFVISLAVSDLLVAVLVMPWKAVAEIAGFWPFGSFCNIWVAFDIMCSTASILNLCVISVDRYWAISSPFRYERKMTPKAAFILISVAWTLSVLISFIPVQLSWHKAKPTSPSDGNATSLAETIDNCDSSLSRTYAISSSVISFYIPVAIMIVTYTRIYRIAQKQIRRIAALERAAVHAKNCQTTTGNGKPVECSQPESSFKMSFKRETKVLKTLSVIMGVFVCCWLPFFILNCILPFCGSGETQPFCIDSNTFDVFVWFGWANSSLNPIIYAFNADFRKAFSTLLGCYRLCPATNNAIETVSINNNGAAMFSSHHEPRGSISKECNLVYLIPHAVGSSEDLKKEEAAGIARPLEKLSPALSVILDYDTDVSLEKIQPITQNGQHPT
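After overnight tetracycline induction at 30 C, force-coupled D1 HEK293 cells took up a no-wash calcium dye at room temperature. Compounds were added and monitored 180 s, and the response to EC80 dopamine was then recorded.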
D1 ag: activates the human D1 dopamine receptor; hit rate 1% among 360,000; AID 504660; P21728; activation, % at 2 µM; HEK293 T-REx D1 cells, calcium flux, agonist mode; further: 0% is about no effect
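Tetracycline-induced HEK293 TREx D1 cells, force-coupled to calcium signalling, were dye-loaded with a no-wash calcium kit. Compound was pin-added after a 10 s baseline. Fluorescence was read kinetically at 1 cycle/s for 180 s, with calcium rises flagged as agonism.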
D1 potentiator: potentiators of human D1 dopamine receptor; AID 504651; HEK293 TREx D1 cells, calcium flux, dopamine EC20 potentiation; hit rate 0.036% among 360,000; potentiation, % at 10 µM; in the data active means potentiation above about 30%; further: 0% is about no effect
Numbers without * were called inactive. Only some compounds are listed: those with a hit (about 4.4% of all), similar ones and a draw of the others. Unless noted, no stated cut-off is given here; in the data, active means activation above about 30%; inactive means the rest.

For CCC(C)NC(=O)c1ccccc1NC(=O)c1ccc(CSc2ccccc2)cc1 (configuration not stated) the results were TRHR PAM -1.0, TRHR agonist 2.2, USP1 inh -21.6%, D1 antag -3.9, D1 ag 35.9* and D1 potentiator -3.5.
For CCCCCn1c(=O)[nH]c2cc(C(=O)Nc3ccc(OC)c(OC)c3)ccc2c1=O the results were TRHR PAM -0.1, TRHR agonist 0.2, USP1 inh -14.8%, D1 antag -11.0, D1 ag 0.4 and D1 potentiator 1.5.
`C=CCc1ccccc1OCC(O)CN1CCN(CCN2C(=O)c3cccc4cccc(c34)C2=O)CC1` (configuration not stated) gave TRHR PAM 11.0, TRHR agonist -0.8, USP1 inh -13.5%, D1 antag -69.3*, D1 ag 5.7 and D1 potentiator -7.8.
CN1C(C(=O)Nc2ncccn2)=C(O)c2ccccc2S1(=O)=O was read as TRHR PAM 4.4, TRHR agonist 0.4, USP1 inh -22.3%, D1 antag -17.3, D1 ag 3.7 and D1 potentiator -9.9.
Screening COc1ccc(Cl)cc1NC(=O)c1c(NCc2cccnc2)sc2c1CCC(C)C2 (configuration not stated) returned TRHR PAM -4.0, TRHR agonist 0.1, USP1 inh -5.2%, D1 antag 9.4, D1 ag 1.0 and D1 potentiator 1.9.
For O=C(c1ccc(CS(=O)Cc2ccc(Cl)cc2)o1)N1CCN(c2ccc(F)cc2)CC1 (configuration not stated) the results were TRHR PAM 4.9, TRHR agonist -0.5, USP1 inh -28.2%, D1 antag -35.5*, D1 ag 16.8 and D1 potentiator -9.1.
Screening COCCN(C(=O)c1cccc(-n2cnnn2)c1)c1c(N)n(CC(C)C)c(=O)[nH]c1=O returned TRHR PAM -9.6, TRHR agonist 0.7, USP1 inh -5.8%, D1 antag -39.9*, D1 ag -0.8 and D1 potentiator -6.4.
`Cc1cc(N/C(=N/S(=O)(=O)c2cc(F)ccc2F)c2ccccc2)n(-c2ccccc2)n1` gave TRHR PAM -5.8, TRHR agonist 0.7, USP1 inh -11.4%, D1 antag -35.9*, D1 ag 7.4 and D1 potentiator -5.9.
For c1ccc(Cn2nnc3c(NCCN4CCOCC4)ncnc32)cc1 the results were TRHR PAM 16.6, TRHR agonist 0.0, USP1 inh 11.3%, D1 antag -30.8*, D1 ag 2.5 and D1 potentiator -17.2.
For Cn1c2cc([N+](=O)[O-])sc2c2cnn(Cc3ccccc3F)c(=O)c21 the results were TRHR PAM 5.9, TRHR agonist 0.0, D1 antag -2.9, D1 ag 0.6 and D1 potentiator 2.8.
For Cc1ccc(C)c(NC(=O)C(Cc2ccccc2)n2cccc2)c1 (configuration not stated) the results were TRHR PAM -9.0, TRHR agonist 1.0, USP1 inh -18.2%, D1 antag -23.0, D1 ag 18.6 and D1 potentiator -5.4.
`O=C(CSc1nnc(-c2ccccn2)n1Cc1ccco1)c1ccc(-c2ccccc2)cc1` gave TRHR PAM -2.8, TRHR agonist 0.4, USP1 inh -20.4%, D1 antag -89.6*, D1 ag 2.5 and D1 potentiator -5.8.
Cn1c(=O)n(C)c2cc(/C=C(/C#N)C(=O)NCc3ccco3)ccc21 was read as TRHR PAM 9.8, TRHR agonist 0.3, USP1 inh -19.3%, D1 antag 2.9, D1 ag -0.6 and D1 potentiator -3.2.
O=C(Nc1cccc(Cl)c1)C1CCN(c2nc3ccccc3nc2C(F)(F)F)CC1 was read as TRHR PAM -3.5, TRHR agonist 1.9, USP1 inh inconclusive, D1 antag 0.4, D1 ag 7.4 and D1 potentiator 0.7.
